Laboratory results: PubChem BioAssay (EPA / NIEHS)
The source made the active and inactive calls. How the source made its calls: active means hit-call score of the fitted dose curve at least 0.9, where 1 is the maximum; inactive means score below 0.9.

Assays:
[1] = read-out: TIMP metallopeptidase inhibitor 2 (TIMP2), TIMP2 (gene 7077); assay: BSK_KF3CT_TIMP2: BioMAP Diversity Plus: KF3CT Assay for TIMP metallopeptidase inhibitor 2 (TIMP2) Biomarker Activity (AID 2283071); conditions: primary human keratinocytes with fibroblasts; actives raise or lower the signal
Procedure, shortened: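 Cells: human keratinocytes co-cultured with foreskin fibroblasts. Treat with chemical, 24 h. Measure TIMP-2 by ELISA; fit curves bidirectionally vs DMSO baseline.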

[2] = read-out: Transforming growth factor beta 1 (TGFb1), TGFB1 (gene 7040); assay: BSK_KF3CT_TGFb1: BioMAP Diversity Plus: KF3CT Assay for Transforming growth factor beta 1 (TGFb1) Biomarker Activity (AID 2283072); conditions: primary human keratinocytes with fibroblasts; actives raise or lower the signal
Procedure, shortened: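 Primary human skin cells (keratinocytes, foreskin fibroblasts) were co-cultured, exposed to test chemical and sampled at 24 h. TGF-b1 levels were measured by ELISA and fitted bidirectionally relative to DMSO.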

[3] = read-out: C-C motif chemokine 2 (Homo sapiens) (UniProt P13500); assay: BSK_KF3CT_MCP1: BioMAP Diversity Plus: KF3CT Assay for Monocyte Chemoattractant Protein 1 (MCP1/CCL2) Biomarker Activity (AID 2283073); conditions: primary human keratinocytes with fibroblasts; actives raise or lower the signal
Procedure, shortened: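 ELISA read-out of MCP-1, 24 h post-dose, in primary human skin keratinocytes co-cultured with fibroblasts. Parallel SRB staining monitors cytotoxicity; changes fitted both directions relative to DMSO.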

[4] = read-out: Matrix Metallopeptidase 9 (MMP9), MMP9 (gene 4318); assay: BSK_KF3CT_MMP9: BioMAP Diversity Plus: KF3CT Assay for Matrix Metallopeptidase 9 (MMP9) Biomarker Activity (AID 2283074); conditions: primary human keratinocytes with fibroblasts; actives raise or lower the signal;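 on AC50: MMP9 protein level quantified by ELISA in the co-culture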
Procedure, shortened: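 Human keratinocyte and foreskin fibroblast co-culture exposed to chemicals for 24 h; MMP9 biomarker measured by ELISA, bidirectional fitting relative to DMSO; cytotoxicity tracked by SRB total protein staining in parallel cultures.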

[5] = read-out: urokinase plasminogen activator (uPA), PLAU (gene 5328); assay: BSK_KF3CT_uPA: BioMAP Diversity Plus: KF3CT Assay for urokinase plasminogen activator (uPA) Biomarker Activity (AID 2283075); conditions: primary human keratinocytes with fibroblasts; actives raise or lower the signal
Procedure, shortened: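 Primary human keratinocyte/foreskin fibroblast co-culture exposed to chemical; uPA measured by ELISA at 24 h. Bidirectional fit versus DMSO, with parallel SRB total-protein staining for cytotoxicity.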

[6] = read-out: CD40, CD40 (gene 958); assay: BSK_LPS_CD40: BioMAP Diversity Plus: LPS Assay for CD40 Biomarker Activity (AID 2283076); conditions: primary human HUVEC with PBMC; actives raise or lower the signal
Procedure, shortened: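 In the LPS system of human endothelial cells with peripheral blood mononuclear cells, CD40 levels were read by ELISA 24 h post-treatment. Signal changes in either direction were fitted against the DMSO baseline, with parallel SRB protein staining.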

[7] = read-out: E-selectin (Homo sapiens) (UniProt P16581); assay: BSK_LPS_Eselectin: BioMAP Diversity Plus: LPS Assay for Eselectin Biomarker Activity (AID 2283077); conditions: primary human HUVEC with PBMC; actives raise or lower the signal
Procedure, shortened: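 E-selectin ELISA on LPS-stimulated endothelial cell/PBMC co-cultures, read 24 h post-treatment; gains and losses fitted against DMSO. Parallel SRB staining (0.1% SRB after 10% TCA fixation, 560 nm) flags overt cytotoxicity.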

[8] = BSK_LPS_SRB: Viability Assessment in the BioMAP Diversity Plus: LPS Assay (AID 2283079); conditions: primary human HUVEC with PBMC;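 further: total protein by sulforhodamine B absorbance as a cytotoxicity measure; measured one day after compound addition; fitted in both directions against DMSO so loss or gain of signal counts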
Procedure, shortened: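 SRB viability endpoint: cells fixed with 10% TCA, stained with 0.1% SRB, read at 560 nm, 24 h post-dose. HUVEC/PBMC co-culture; signal change in either direction scored relative to DMSO.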

[9] = read-out: Interleukin-1 alpha (IL1a), IL1A (gene 3552); assay: BSK_LPS_IL1a: BioMAP Diversity Plus: LPS Assay for Interleukin-1 alpha (IL1a) Biomarker Activity (AID 2283080); conditions: primary human HUVEC with PBMC; actives raise or lower the signal
Procedure, shortened: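 Readout is IL-1a level by ELISA, 24 h post-dose, fitted as gain or loss relative to DMSO. System: LPS-activated human primary co-culture of vascular endothelium and peripheral blood mononuclear cells, with parallel SRB total-protein cytotoxicity.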

[10] = read-out: Monocyte Chemoattractant Protein-1 (MCP1), CCL2 (gene 6347); assay: BSK_LPS_MCP1: BioMAP Diversity Plus: LPS Assay for Monocyte Chemoattractant Protein-1 (MCP1) Biomarker Activity (AID 2283081); conditions: primary human HUVEC with PBMC; actives raise or lower the signal;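 on AC50: secreted MCP-1 protein quantified by ELISA in culture supernatant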
Procedure, shortened: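 Secreted MCP-1 read by ELISA at 24 h post-dosing in an LPS-activated co-culture of endothelial cells with peripheral blood mononuclear cells. Fits run in both directions, DMSO as baseline; parallel SRB staining tracks overt cytotoxicity.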

[11] = BSK_LPS_PGE2: BioMAP Diversity Plus: LPS Assay for Prostaglandin E2 (PGE2) Biomarker Activity (AID 2283082); conditions: primary human HUVEC with PBMC; actives raise or lower the signal;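 on AC50: secreted prostaglandin E2 measured by ELISA in LPS-stimulated co-culture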
Procedure, shortened: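 LPS-activated HUVEC/PBMC co-culture; cmpd dosed, 24 h; PGE2 by ELISA; bidirectional fit vs DMSO; SRB (0.1%, TCA-fixed, 560 nm) in parallel plates for overt cytotox.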

[12] = read-out: Macrophage colony-stimulating factor (MCSF), CSF1 (gene 1435); assay: BSK_LPS_MCSF: BioMAP Diversity Plus: LPS Assay for Macrophage colony-stimulating factor (MCSF) Biomarker Activity (AID 2283083); conditions: primary human HUVEC with PBMC; actives raise or lower the signal
Procedure, shortened: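 Bidirectional fitting against DMSO was applied to M-CSF levels read by ELISA at 24 h post-dose. The system pairs human umbilical vein endothelium with peripheral blood mononuclear cells; parallel SRB staining tracked cytotoxicity.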

[13] = read-out: Tissue Factor, F3 (gene 2152); assay: BSK_LPS_TissueFactor: BioMAP Diversity Plus: LPS Assay for Tissue Factor Biomarker Activity (AID 2283084); conditions: primary human HUVEC with PBMC; actives raise or lower the signal
Procedure, shortened: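 Compound was added to an endothelial cell/PBMC co-culture, and after 24 h tissue factor (CD142) was read by ELISA. Gain or loss of signal was fitted against a DMSO baseline, and parallel SRB staining (560 nm) tracked overt cytotoxicity.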

[14] = read-out: Tumor necrosis factor (Homo sapiens) (UniProt P01375); assay: BSK_LPS_TNFa: BioMAP Diversity Plus: LPS Assay for Tumour Necrosis Factor alpha (TNFa) Biomarker Activity (AID 2283085); conditions: primary human HUVEC with PBMC; actives raise or lower the signal
Procedure, shortened: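 Read-out is ELISA of TNFa in primary human endothelial cell–PBMC co-cultures at 24 h after compound. Activity in either direction was fitted against DMSO.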

[15] = read-out: Vascular cell adhesion molecule 1 (VCAM1), VCAM1 (gene 7412); assay: BSK_LPS_VCAM1: BioMAP Diversity Plus: LPS Assay for Vascular cell adhesion molecule 1 (VCAM1) Biomarker Activity (AID 2283086); conditions: primary human HUVEC with PBMC; actives raise or lower the signal
Procedure, shortened: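 HUVEC + PBMC co-culture, LPS system; compound 24 h; VCAM-1 by ELISA; bidirectional fit vs DMSO control; parallel SRB (0.1%, TCA-fixed, 560 nm) for cytotoxicity.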

[16] = read-out: CD38, CD38 (gene 952); assay: BSK_SAg_CD38: BioMAP Diversity Plus: SAg Assay for CD38 Biomarker Activity (AID 2283087); conditions: primary human HUVEC with PBMC; actives raise or lower the signal
Procedure, shortened: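 Human HUVEC plus PBMC co-culture stimulated with superantigen; CD38 measured by ELISA 24 h after chemical dosing. Fluorescence read-out, bidirectional fit against DMSO; cytotoxicity tracked in parallel by SRB and Alamar Blue.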

[17] = read-out: CD40, CD40 (gene 958); assay: BSK_SAg_CD40: BioMAP Diversity Plus: SAg Assay for CD40 Biomarker Activity (AID 2283088); conditions: primary human HUVEC with PBMC; actives raise or lower the signal
Procedure, shortened: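 CD40 is measured by fluorescence ELISA in an endothelial/PBMC primary human co-culture at 24 h post-dose. Fitting is bidirectional, DMSO baseline. Parallel SRB staining (560 nm) flags cytotoxicity.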

[18] = read-out: CD69, CD69 (gene 969); assay: BSK_SAg_CD69: BioMAP Diversity Plus: SAg Assay for CD69 Biomarker Activity (AID 2283089); conditions: primary human HUVEC with PBMC; actives raise or lower the signal;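 on AC50: cell surface CD69 protein quantified by ELISA with fluorescence detection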
Procedure, shortened: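 ELISA, fluorescence read-out: CD69 on human umbilical vein endothelial cell + PBMC co-culture, 24 h post-dosing. Gain or loss of signal fitted bidirectionally against DMSO baseline.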

[19] = read-out: Monocyte Chemoattractant Protein-1 (MCP1), CCL2 (gene 6347); assay: BSK_SAg_MCP1: BioMAP Diversity Plus: SAg Assay for Monocyte Chemoattractant Protein-1 (MCP1) Biomarker Activity (AID 2283090); conditions: primary human HUVEC with PBMC; actives raise or lower the signal
Procedure, shortened: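 MCP-1 levels in the endothelial–PBMC SAg co-culture were quantified by ELISA at 24 h post-dosing; both increases and decreases versus DMSO scored. Cytotoxicity monitored by SRB total protein in parallel cultures.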

Chain of Tumor necrosis factor (Homo sapiens) (P01375 whole entry, looked up): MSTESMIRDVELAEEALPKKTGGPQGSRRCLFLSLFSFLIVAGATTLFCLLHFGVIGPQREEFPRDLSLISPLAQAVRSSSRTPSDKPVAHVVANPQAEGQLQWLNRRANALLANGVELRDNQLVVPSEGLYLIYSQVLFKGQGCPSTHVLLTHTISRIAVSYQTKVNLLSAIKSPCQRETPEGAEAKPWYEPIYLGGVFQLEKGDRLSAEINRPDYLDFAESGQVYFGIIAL
Chain of E-selectin (Homo sapiens) (P16581 whole entry, looked up): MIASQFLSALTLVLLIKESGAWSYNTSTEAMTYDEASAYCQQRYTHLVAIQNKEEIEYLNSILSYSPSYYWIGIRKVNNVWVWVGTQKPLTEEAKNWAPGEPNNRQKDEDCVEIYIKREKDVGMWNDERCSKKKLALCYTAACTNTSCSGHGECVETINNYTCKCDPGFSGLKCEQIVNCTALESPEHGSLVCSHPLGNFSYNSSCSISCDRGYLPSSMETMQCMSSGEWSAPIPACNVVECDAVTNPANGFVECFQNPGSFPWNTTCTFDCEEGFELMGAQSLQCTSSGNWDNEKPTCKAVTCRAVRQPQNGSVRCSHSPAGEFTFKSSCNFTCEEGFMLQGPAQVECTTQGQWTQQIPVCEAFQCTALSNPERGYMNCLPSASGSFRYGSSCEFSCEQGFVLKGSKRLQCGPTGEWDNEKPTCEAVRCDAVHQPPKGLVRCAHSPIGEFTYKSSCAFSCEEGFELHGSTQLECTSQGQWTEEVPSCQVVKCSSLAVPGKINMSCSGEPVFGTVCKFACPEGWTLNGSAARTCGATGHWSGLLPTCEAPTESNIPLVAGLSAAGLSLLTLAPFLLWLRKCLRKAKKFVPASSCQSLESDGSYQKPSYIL

CCCCC(CC)COC(=O)/C=C\C(=O)OCC(CC)CCCC (configuration not stated)
outcome [1]: inactive | outcome [2]: inactive | outcome [3]: inactive | outcome [4]: inactive | outcome [5]: inactive | outcome [6]: inactive | outcome [7]: inactive | outcome [8]: inactive | outcome [9]: inactive | outcome [10]: inactive | outcome [11]: inactive | outcome [12]: inactive | outcome [13]: inactive | outcome [14]: inactive | AC50 [15]: 11.9 µM (active) | outcome [16]: inactive | outcome [17]: inactive | outcome [18]: inactive | outcome [19]: inactive

CC1COc2ccccc2N1C(=O)C(Cl)Cl (configuration not stated)
outcome [1]: inactive | outcome [2]: inactive | outcome [3]: inactive | AC50 [4]: 13.7 µM (active) | AC50 [5]: 0.0271 µM (active) | AC50 [6]: 10.9 µM (active) | AC50 [7]: 20 µM (active) | AC50 [8]: 7.42 µM (active) | AC50 [9]: 13.2 µM (active) | AC50 [10]: 5.75 µM (active) | outcome [11]: inactive | AC50 [12]: 8.01 µM (active) | outcome [13]: inactive | AC50 [14]: 4.9 µM (active) | AC50 [15]: 9.65 µM (active) | AC50 [16]: 10.4 µM (active) | AC50 [17]: 7.65 µM (active) | AC50 [18]: 5.91 µM (active) | outcome [19]: inactive

c1ccc2sc(SN(C3CCCCC3)C3CCCCC3)nc2c1
outcome [1]: inactive | outcome [2]: inactive | outcome [3]: inactive | AC50 [4]: 0.888 µM (active) | outcome [5]: inactive | outcome [6]: inactive | outcome [7]: inactive | outcome [8]: inactive | outcome [9]: inactive | outcome [10]: inactive | AC50 [11]: 13.1 µM (active) | AC50 [12]: 5.57 µM (active) | outcome [13]: inactive | AC50 [14]: 5.77 µM (active) | outcome [15]: inactive | AC50 [16]: 7.65 µM (active) | AC50 [17]: 7.96 µM (active) | AC50 [18]: 5.79 µM (active) | outcome [19]: inactive
